# Only some compounds are listed: those with a hit (about 2.4% of all), similar ones and a draw of the others.
# GLS inh: blocks human kidney-isoform glutaminase activity. O94925. GLS enzymatic activity, qHTS titration. Potency, µM (top dose mostly 45.5 µM), inactives show at the highest dose activity change, negative = inhibition, hits mostly inhibitors. hit rate 0.21% among 410,000. AID 624170; note: % is set by controls: 0 for no effect and ±100 for the full control effect
#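 Compounds were pin-transferred onto hKGA, after which L-glutamine (1 mM solution) and a detection mix of glutamate oxidase, HRP and Amplex Red were added. Initial and 30 min RT fluorescence reads were collected.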
# Pol kappa inh: inhibitors of human DNA polymerase kappa; hit rate 0.53% among 400,000; AID 588579; Q9UBT6; purified Pol kappa, fluorescent DNA synthesis assay, 10 min; Potency, µM (titrated, usually from 107 µM), for the others: at the top dose activity, negative = inhibition, hits mostly inhibitors; note: % is set by controls: 0 for no effect and ±100 for the full control effect
# Target sequence (Q9UBT6 whole entry, looked up): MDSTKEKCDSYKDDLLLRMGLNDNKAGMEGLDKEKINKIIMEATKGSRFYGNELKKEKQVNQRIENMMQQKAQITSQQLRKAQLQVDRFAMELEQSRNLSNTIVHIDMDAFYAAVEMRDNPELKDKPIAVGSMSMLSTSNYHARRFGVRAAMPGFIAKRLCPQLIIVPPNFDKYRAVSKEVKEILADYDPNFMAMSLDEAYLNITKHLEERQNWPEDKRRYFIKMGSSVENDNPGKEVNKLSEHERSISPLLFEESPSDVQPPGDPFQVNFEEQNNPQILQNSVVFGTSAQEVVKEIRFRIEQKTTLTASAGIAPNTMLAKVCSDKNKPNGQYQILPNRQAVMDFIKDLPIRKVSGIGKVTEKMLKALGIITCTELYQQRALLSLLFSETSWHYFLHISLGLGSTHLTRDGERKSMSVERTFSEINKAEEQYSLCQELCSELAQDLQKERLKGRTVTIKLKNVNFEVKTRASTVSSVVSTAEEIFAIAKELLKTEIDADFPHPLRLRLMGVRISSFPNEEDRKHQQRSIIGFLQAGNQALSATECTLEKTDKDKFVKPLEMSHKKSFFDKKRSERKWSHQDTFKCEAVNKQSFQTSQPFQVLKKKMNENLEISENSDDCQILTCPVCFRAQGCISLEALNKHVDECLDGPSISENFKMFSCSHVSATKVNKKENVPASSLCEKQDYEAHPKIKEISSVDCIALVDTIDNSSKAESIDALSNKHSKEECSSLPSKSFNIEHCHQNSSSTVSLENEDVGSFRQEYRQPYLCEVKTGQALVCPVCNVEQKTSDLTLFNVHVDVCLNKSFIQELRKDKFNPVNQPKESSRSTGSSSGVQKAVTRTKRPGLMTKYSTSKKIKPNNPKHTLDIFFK
#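 Enzyme at 10 nM met test compounds for 15 min at room temperature. Substrate addition (50 nM final) began the reaction, which was monitored by fluorescence at 0 and 10 min.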
# Pol eta inh: inhibitors of human DNA polymerase eta. recombinant Pol eta, fluorescent DNA replication assay. Potency, µM (series often up to 114 µM), without a hit: top-dose activity change, negative = inhibition, hits mostly inhibitors. hit rate 1.2% among 390,000; note: % is set by controls: 0 for no effect and ±100 for the full control effect
#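 Fluorescent replication assay: 50 nM final substrate added after a 15 min room-temperature compound preincubation with 10 nM enzyme. Signal taken at 0 min and again at 10 min.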
# POLB inh: DNA polymerase beta (human) inhibition; P06746; Pol beta primer extension/strand displacement, fluorescence kinetic; Potency, µM (top dose mostly 114 µM), for the others: top-dose activity change, negative = inhibition, actives largely listed as inhibitors; hit rate 1.3% among 340,000; AID 485314; note: % is set by controls: 0 for no effect and ±100 for the full control effect
#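 Values derive from four-parameter Hill fits of normalized kinetic data: reads at 0 and 10 min following addition of 50 nM substrate to 10 nM Pol beta preincubated 15 min with compound.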
# APE1 inh-1: blocks human APE1 abasic DNA cleavage; P27695; recombinant APE1, TAMRA/BHQ-2 abasic DNA cleavage fluorescence; Potency, µM (highest dose often 65.8 µM), for inactives: top-dose activity change, negative = inhibition, hits mostly inhibitors; hit rate 0.35% among 350,000;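 note: plate controls were vehicle for no effect and reference inhibitor for full effect; nearly all actives have a fitted effect of over 55% in size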
#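 Measures dequenching upon AP-site incision of a 5'-TAMRA/3'-BHQ-2 THF-containing duplex, 50 nM; human APE1 0.75 nM after 15 min room-temperature exposure to compound; kinetic three-point read at one-minute spacing.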
# Pol iota inh: inhibitors of human DNA polymerase iota; Q9UNA4; Pol iota fluorescent replication assay, 10 min; Potency, µM (highest dose often 115 µM), inactives show top-dose activity, negative = inhibition, hits mostly inhibitors; hit rate 1% among 390,000
#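 Pol iota at 10 nM preincubated 15 min with compounds at room temperature; reaction started with fluorescent substrate, 50 nM final. Fluorescence read kinetically at 0 and 10 min; buffer-only wells as negative control.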
# DNA dye displace: counter-screen for APE1 inhibitors: DNA dye displacement | DNA fluorescent dye displacement counterscreen, fluorescence | shares compounds with APE1 inh-1 | hit rate 7% among 480 | Potency, µM (doses to about 28.5 µM), for the others: top-dose activity change, negative = inhibition, hits mostly inhibitors | AID 2564;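 note: loss of thiazole orange fluorescence as the dye is displaced from duplex DNA; 0% = ThO with dsDNA and no compound and -100% = ThO without dsDNA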
# Endo IV inh: counter-screen for APE1 inhibitors: inhibitors of E. coli endonuclease IV; shares compounds with APE1 inh-1; Potency, µM (series often up to 27.1 µM), for inactives: at the top dose activity change, negative = inhibition, actives largely listed as inhibitors; E. coli Endo IV, fluorogenic AP-site DNA cleavage; hit rate 4% among 560;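 note: plate controls were uninhibited enzyme wells for no effect and no enzyme buffer wells for full effect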
# APE1 inh-2: APE1 (human) endonuclease inhibition, confirmation; AID 2572; Potency, µM (titrated, usually from 57.1 µM), inactives show top-dose activity change, negative = inhibition, hits mostly inhibitors; purified APE1, fluorogenic abasic-site DNA cleavage; hit rate 44% among 750; shares compounds with APE1 inh-1; note: % is set by controls: 0 for no effect and ±100 for the full control effect; nearly all actives have a fitted effect of over 30% in size
# APE1 FP: APE1 (human) DNA binding inhibition, fluorescence polarization | hit rate 7% among 480 | AID 2573 | Potency, µM (highest dose often 28.5 µM), for the others: top-dose activity, negative = inhibition, hits mostly inhibitors | shares compounds with APE1 inh-1 | APE1 binding to TAMRA-labelled double-stranded DNA, fluorescence polarization displacement; note: % is set by controls: 0 for no effect and ±100 for the full control effect
# Starred values were filed as active, the others as inactive; u = inconclusive; x = not tested or not shown; [ ] = another dose, or the depositor's remark. Calls come from the whole dose curve; as a rule, active = well fitted curve in the direction sought with a large enough effect; inconclusive = small, poorly fitted or top-dose-only effect, or another doubt; inactive = no such curve, though single readings can be large; an effect the other way counts as inactive or inconclusive. Potency is the fitted concentration of half-maximal effect.
SMILES,GLS inh,Pol kappa inh,Pol eta inh,POLB inh,APE1 inh-1,Pol iota inh,DNA dye displace,Endo IV inh,APE1 inh-2,APE1 FP
Clc1ccc(-c2csc(N/N=C/c3cccnc3)n2)c(Cl)c1,0%,-25%,-18%,79µM*,17%,111%,x,x,-22%,x
Cc1nc2cc(N3CCCCC3)c(NC(=O)c3ccncc3)cc2c(=O)n1Cc1ccccc1,8%,-13%,-8%,0%,2%,22%,x,x,x,x
Cc1c(-c2ccc(Cl)cc2)oc(=O)c2c(N)n(-c3ccccc3)nc12,u,-13%,u,13µM*,-7%,-4%,x,x,u,x
Cc1cc(Br)cc(/C=N/NC(=O)c2ccc3c(c2)OCO3)c1O,0%,-20%,-17%,5%,2%,u,x,x,x,x
NC(=O)C1CCCN(CC(=O)Nc2ccccc2C(=O)NC2CC2)C1 (stereo unspecified),0%,-14%,-21%,x,11%,19%,x,x,x,x
CC1CCCCC12NC(=O)N(CC(=O)Nc1sc3c(c1C(N)=O)CCC3)C2=O (stereo unspecified),1%,-37%,18µM*,32µM*,7.9µM*,u,u,-5%,-24%[24.4 µM],4%
O=C(c1ccc(Cl)cc1)N1CCCCC(Sc2nnc(-c3ccc4c(c3)OCO4)o2)C1=O (stereo unspecified),-6%,-4%,-5%,14%,-5%,4%,x,x,x,x
CCCCn1c(=O)c2c(O)cc(=O)oc2c2ccccc21,9%,-5%,u,u,1%,8%,x,x,x,x
CC1(C)Cc2c(sc3[nH]c(=S)n(Cc4ccco4)c(=O)c23)CO1,-16%,-6%[60.1 µM],-6%,-11%,35µM*,4%,-7%,8%,-5%[24.4 µM],u
O=C(CSc1nn(-c2ccccc2)c(=S)s1)Nc1ncccn1,0%,-5%,4%,1%,6%,27%,x,x,x,x
CC1C(=O)N(Cc2cn(Cc3ccco3)nn2)CCS(=O)(=O)N1Cc1ccc(-c2ccc(F)cc2)cc1 (stereo unspecified),2%,x,-23%,x,x,x,x,x,x,x
O=C(c1n[nH]c(=O)c2ccccc12)N1CCOCC1,-1%,3%,-10%,25%,2%,-4%,x,x,x,x
COCCN(Cc1cc2cc(C)cc(C)c2nc1Cl)C(=O)Nc1ccccc1,1%,-9%,-14%,u,0%,35%,x,x,x,x
Oc1ccccc1Oc1c(F)c(F)nc(N2CCCC2)c1F,-2%,-7%[60.1 µM],-21%,45µM*,u,u,-9%,-1%,u,-6%
S=C(NNc1ccnc2cc(Cl)ccc12)Nc1ccc(Cl)cc1Cl,-10%,3%,1%,12%,-9%,13%,x,x,x,x
O=C(N/N=C/C=C/c1ccccc1[N+](=O)[O-])c1cc(-c2ccccc2)n[nH]1,3%,-31%,u,u,2%,u,x,x,x,x
NS(=O)(=O)c1ccc(N/N=C/c2ccccn2)c([N+](=O)[O-])c1,6%,-19%,-9%,-8%,0%,0%,x,x,x,x
CC1CCCC(C)N1C(=O)COC(=O)/C=C/c1ccco1 (stereo unspecified),31%,-5%,u,x,-28%,u,x,x,x,x
C=C/C(C)=C/[C@@]1(C)SC(=O)C(C)=C1O,x,x,14µM*,25µM*,3.2µM*,u,x,-20%[57.1 µM],2µM*,x
